Test results: PubChem BioAssay (NCATS)
Records with an inconclusive call do not appear. Calls of active or inactive are those of the source. Calls follow the shape of the dose curve; as a rule, active = well fitted curve in the direction sought with a large enough effect; inconclusive = small, poorly fitted or top-dose-only effect, or another doubt; inactive = no such curve, though single readings can be large; an effect the other way counts as inactive or inconclusive.

Assays:
MCC-26 = experiment: qHTS assay to identify novel small-molecules to repurpose for Merkel cell carcinoma treatment (AID 1296009); details: MCC and control cell lines, CellTiter-Glo viability, 72 h; series mostly up to 46 µM; also: nearly all actives have a fitted effect of over 60% in size; also: potency is read from the fitted curve at half-maximal effect
How it was run: (§1)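 Luminescence from CellTiter-Glo, read 10 min after addition at room temperature, reported viability following a 72 hr, 37 degree celsius treatment with NPC or MIPE compounds in titration; values normalized to plate controls.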

MKL-1 = experiment: as above; details: MCC and control cell lines, CellTiter-Glo viability, 72 h; series mostly up to 46 µM
How it was run: as §1

MKL-2 = experiment: as above; details: MCC and control cell lines, CellTiter-Glo viability, 72 h; series mostly up to 46 µM
How it was run: as §1

NIH3T3 = experiment: as above; details: MCC and control cell lines, CellTiter-Glo viability, 72 h; series mostly up to 44.8 µM
How it was run: as §1

UISO = experiment: as above; details: MCC and control cell lines, CellTiter-Glo viability, 72 h; series mostly up to 46 µM
How it was run: as §1

WaGa = experiment: as above; details: MCC and control cell lines, CellTiter-Glo viability, 72 h; series mostly up to 46 µM
How it was run: as §1

C33A = experiment: Primary qHTS to identify gynecologic anti-cancer compounds using libraries of approved drugs and bioactive compounds (AID 1345084); details: Gynecologic cancer cell panel viability, ATPlite luminescence, 48 h; series mostly up to 57.5 µM; also: nearly all actives have a fitted effect of over 55% in size
How it was run: (§2)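 Five-concentration response, 48 h; readout is ATP-driven luciferase luminescence.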

CASKI = experiment: as above; details: Gynecologic cancer cell panel viability, ATPlite luminescence, 48 h; series mostly up to 57.5 µM
How it was run: as §2

Es-2 = experiment: as above; details: Gynecologic cancer cell panel viability, ATPlite luminescence, 48 h; series mostly up to 57.5 µM
How it was run: as §2

CAOV3 = experiment: as above; details: Gynecologic cancer cell panel viability, ATPlite luminescence, 48 h; series mostly up to 57.5 µM
How it was run: as §2
% is scaled to controls: 0 for no effect and ±100 for the full control effect.

CCOC(=O)[C@H](CCc1ccccc1)N[C@@H](C)C(=O)N1CCCC1C(=O)O (stereo partly specified)
inactive: Potency (MCC-26) | Potency (MKL-1) | Potency (MKL-2) | Potency (NIH3T3) | Potency (UISO) | Potency (WaGa)

C[C@H]1O[C@@H](n2cc(F)c(=O)[nH]c2=O)[C@H](O)[C@H]1O
inactive: Potency (MCC-26) | Potency (MKL-1) | Potency (MKL-2)

N[C@@H](CC(=O)N1CCn2c(nnc2C(F)(F)F)C1)Cc1cc(F)c(F)cc1F
inactive: Potency (MCC-26) | Potency (MKL-1) | Potency (MKL-2) | Potency (UISO) | Potency (WaGa)

CC[C@@H]([C@H](C)O)n1ncn(-c2ccc(N3CCN(c4ccc(OCC5CO[C@@](Cn6cncn6)(c6ccc(F)cc6F)C5)cc4)CC3)cc2)c1=O (stereo partly specified)
inactive: Potency (MCC-26) | Potency (MKL-1) | Potency (MKL-2) | Potency (UISO) | Potency (WaGa)

COc1nc(C)cnc1NS(=O)(=O)c1cccnc1-c1ccc(-c2nnco2)cc1
inactive: Potency (MCC-26) | Potency (MKL-1) | Potency (MKL-2) | Potency (NIH3T3) | Potency (UISO) | Potency (WaGa) | Potency (C33A) | Potency (CASKI) | Potency (Es-2)

O=C(c1ccc(C(=O)N2CCC(N3CCCC3)CC2)c(Nc2ccccc2)c1)N1CCC(N2CCCC2)CC1
inactive: Potency (MCC-26) | Potency (MKL-1) | Potency (MKL-2) | Potency (NIH3T3) | Potency (UISO) | Potency (WaGa) | Potency (C33A) | Potency (CASKI) | Potency (Es-2)

COc1ccc2c(c1)CC[C@H]1[C@@H]2CC[C@]2(C)[C@@H](NCCCCCCN3C(=O)C=CC3=O)CC[C@H]12
inactive: Potency (MCC-26) | Potency (MKL-1) | Potency (MKL-2) | Potency (UISO) | Potency (WaGa)

CS(=O)(=O)c1ccc(C2=C(c3ccccc3)C(=O)OC2)cc1
inactive: Potency (MCC-26) | Potency (MKL-1) | Potency (MKL-2) | Potency (NIH3T3) | Potency (UISO) | Potency (WaGa) | Potency (C33A) | Potency (CASKI) | Potency (Es-2)

CCCCOCCOc1nc(-c2ccc(C(=O)O)c(F)c2)sc1C
inactive: Potency (MCC-26) | Potency (MKL-1) | Potency (MKL-2) | Potency (UISO) | Potency (WaGa)

OC[C@H]1O[C@@H](O[C@H]2[C@@H](O)[C@@](O)(CO)O[C@@H]2CO)[C@H](O)[C@@H](O)[C@@H]1O
inactive: Potency (MCC-26) | Potency (MKL-1) | Potency (MKL-2) | Potency (UISO) | Potency (WaGa)

Cc1nc2c([nH]1)CCN(C(=O)c1ccc(NC(=O)c3ccccc3-c3ccccc3)cc1)c1ccccc1-2
inactive: Potency (MCC-26) | Potency (MKL-1) | Potency (MKL-2) | Potency (NIH3T3) | Potency (UISO) | Potency (WaGa) | Potency (C33A) | Potency (CASKI) | Potency (Es-2)

CC(C)(CO)[C@@H](O)C(=O)NCCC(=O)O
inactive: Potency (MCC-26) | Potency (MKL-1) | Potency (MKL-2) | Potency (UISO) | Potency (WaGa)

Cc1ccc(S(=O)(=O)Nc2nc3ccccc3nc2Nc2ccc3nsnc3c2)cc1
active: Potency (MKL-1) 1.82 µM | Potency (UISO) 5.12 µM
inactive: Potency (MCC-26) | Potency (MKL-2)

CCN1CCN(c2ccc(Nc3cc(N(C)C(=O)Nc4c(Cl)c(OC)cc(OC)c4Cl)ncn3)cc2)CC1
inactive: Potency (MCC-26) | Potency (MKL-1) | Potency (MKL-2) | Potency (NIH3T3) | Potency (WaGa) | Potency (C33A) | Potency (CAOV3) | Potency (CASKI) | Potency (Es-2)

O=C(Nc1cccc(Cl)c1)Nc1ncc(CCNc2ncnc3ccsc23)s1
active: Potency (MKL-1) 0.296 µM
inactive: Potency (MCC-26) | Potency (MKL-2) | Potency (UISO)

C[C@H](CCC(=O)O)[C@H]1CC[C@H]2[C@H]3[C@@H](CC[C@]12C)[C@@]1(C)CC[C@@H](O)C[C@H]1C[C@@H]3O
inactive: Potency (MCC-26) | Potency (MKL-1) | Potency (MKL-2) | Potency (UISO)

CO[C@H]1C=CO[C@@]2(C)Oc3c(C)c(O)c4c(O)c(c(C=NN5CCN(C)CC5)c(O)c4c3C2=O)NC(=O)C(C)=CC=C[C@H](C)[C@H](O)[C@@H](C)[C@@H](O)[C@@H](C)[C@H](OC(C)=O)[C@H]1C
inactive: activity change, negative = cytotoxicity (MCC-26) -1.4% [at 9.22 µM] | activity change, negative = cytotoxicity (MKL-1) -4.29% [at 9.22 µM] | activity change, negative = cytotoxicity (MKL-2) -21.3% [at 9.22 µM] | activity change, negative = cytotoxicity (UISO) 4.05% [at 9.22 µM] | activity change, negative = cytotoxicity (WaGa) -1.76% [at 9.22 µM]

NCC1CCC(C(=O)O)CC1 (stereo unspecified)
inactive: Potency (MCC-26) | Potency (MKL-1) | Potency (MKL-2) | Potency (UISO) | Potency (WaGa)

Cc1cnc(-c2cc(N3CCN(C(=O)CCS(C)(=O)=O)CC3)ncc2Cl)c(C)c1
inactive: Potency (MCC-26) | Potency (MKL-1) | Potency (MKL-2) | Potency (NIH3T3) | Potency (UISO) | Potency (WaGa) | Potency (C33A) | Potency (CASKI) | Potency (Es-2)

N#CC(c1ccnc(NCCc2cccnc2)n1)c1nc2ccccc2s1 (stereo unspecified)
inactive: Potency (MCC-26) | Potency (MKL-1) | Potency (MKL-2) | Potency (UISO)

O=C1C(c2c(O)[nH]c3ccccc23)=Nc2ccccc21
inactive: Potency (MCC-26) | Potency (MKL-1) | Potency (MKL-2) | Potency (NIH3T3) | Potency (WaGa) | Potency (C33A) | Potency (CASKI) | Potency (Es-2)

O=c1cc(-c2ccc(O)c(O)c2)oc2cc(O)cc(O)c12
inactive: Potency (MCC-26) | Potency (MKL-1) | Potency (MKL-2) | Potency (UISO)

CC(C)c1c(C(=O)Nc2ccccc2)c(-c2ccccc2)c(-c2ccc(F)cc2)n1CC[C@H](O)C[C@@H](O)CC(=O)O
active: Potency (MKL-1) 18.7 µM | Potency (MKL-2) 10.5 µM | Potency (UISO) 14.8 µM | Potency (WaGa) 23.5 µM
inactive: Potency (MCC-26)

O=C(Nc1ccccc1)Nc1ccc(-c2ccc(C(=O)[C@H]3CCC[C@H]3C(=O)O)cc2)cc1
inactive: Potency (MCC-26) | Potency (MKL-1) | Potency (MKL-2) | Potency (UISO) | Potency (WaGa)

O=C1CCCC(=O)C1C(=O)c1ccc(C(F)(F)F)cc1[N+](=O)[O-]
inactive: Potency (MCC-26) | Potency (MKL-1) | Potency (MKL-2) | Potency (UISO) | Potency (WaGa)
